Screen size: about 5,500 compounds; about 2,000 (36%) were called active. Roughly 18% stayed inconclusive and do not appear here. No stated cut-off is given here; in the data, active means normalized growth mostly below about 0.91 (no sharp cut-off); inconclusive means no clear call, values can overlap the other calls; inactive means mostly above about 0.92. The list shows a part of the results.
Assay: chemical genetic growth profiling, strain panel (AID 1159580);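 further: tested at 20 µM; growth read once vehicle control cultures reached saturation at 30 °C; 1 = growth at the plate median or of vehicle wells; lower values mean less growth of the strain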
Conditions: growth OD

Measured: normalized growth

CC(=O)NCCCCCC(=O)O
inactive: S. cerevisiae deletion strains, locus YJL187C, strain SWE1, active compounds read low 1.01 | S. cerevisiae deletion strains, locus YJR043C, strain POL32, active compounds read low 1.01 | S. cerevisiae deletion strains, locus YJR075W, strain HOC1, active compounds read low 1.02 | S. cerevisiae deletion strains, locus YKL009W, strain mrt4, active compounds read low 0.997 | S. cerevisiae deletion strains, locus YKL068W, active compounds read low 0.994 | S. cerevisiae deletion strains, locus YKL085W, strain MDH1 (second series), active compounds read low 0.989 | S. cerevisiae deletion strains, locus YKL085W, strain MDH1, active compounds read low 0.989 | S. cerevisiae deletion strains, locus YKL160W, strain elf1, active compounds read low 1.03 | S. cerevisiae deletion strains, locus YKL190W, strain CNB1, active compounds read low 1.01 | S. cerevisiae deletion strains, locus YKR001C, strain vps1, active compounds read low 1.01 | S. cerevisiae deletion strains, locus YKR026C, strain gcn3, active compounds read low 0.963 | S. cerevisiae deletion strains, locus YKR091W, strain srl3, active compounds read low 0.985 | S. cerevisiae deletion strains, locus YLL001W, strain dnm1, active compounds read low 1.01 | S. cerevisiae deletion strains, locus YLL026W, active compounds read low 1.01 | S. cerevisiae deletion strains, locus YLL041C, strain sdh2, active compounds read low 0.994 | S. cerevisiae deletion strains, locus YLR027C, strain aat2, active compounds read low 1.02 | S. cerevisiae deletion strains, locus YLR039C, strain RIC1, active compounds read low 1.04 | S. cerevisiae deletion strains, locus YLR058C, strain SHM2, active compounds read low 1.02 | S. cerevisiae deletion strains, locus YLR102C, strain apc9, active compounds read low 0.989 | S. cerevisiae deletion strains, locus YLR221C, strain rsa3, active compounds read low 1 | S. cerevisiae deletion strains, locus YLR258W, strain gsy2, active compounds read low 0.992 | S. cerevisiae deletion strains, locus YLR262C, strain YPT6 (second series), active compounds read low 1.02 | S. cerevisiae deletion strains, locus YLR262C, strain YPT6, active compounds read low 1.07 | S. cerevisiae deletion strains, locus YLR268W, strain sec22, active compounds read low 0.996 | S. cerevisiae deletion strains, locus YLR320W, strain mms22, active compounds read low 1 | S. cerevisiae deletion strains, locus YLR330W, strain CHS5, active compounds read low 1.01 | S. cerevisiae deletion strains, locus YLR342W, strain FKS1 (second series), active compounds read low 1 | S. cerevisiae deletion strains, locus YLR342W, strain FKS1, active compounds read low 0.982 | S. cerevisiae deletion strains, locus YLR357W, strain rsc2, active compounds read low 1.01 | S. cerevisiae deletion strains, locus YLR370C, strain arc18, active compounds read low 0.991 | S. cerevisiae deletion strains, locus YLR371W, strain rom2, active compounds read low 0.983 | S. cerevisiae deletion strains, locus YLR384C, strain iki3, active compounds read low 0.983 | S. cerevisiae deletion strains, locus YLR418C, strain cdc73, active compounds read low 0.963 | S. cerevisiae deletion strains, locus YML016C, strain PPZ1, active compounds read low 1.01 | S. cerevisiae deletion strains, locus YML032C, strain rad52, active compounds read low 0.986 | S. cerevisiae deletion strains, locus YML120C, strain ndi1, active compounds read low 1.01 | S. cerevisiae deletion strains, locus YML124C, strain tub3, active compounds read low 0.989 | S. cerevisiae deletion strains, locus YMR058W, strain fet3, active compounds read low 0.981 | S. cerevisiae deletion strains, locus YMR078C, strain ctf18, active compounds read low 1 | S. cerevisiae deletion strains, locus YMR125W, strain sto1, active compounds read low 0.986 | S. cerevisiae deletion strains, locus YMR129W, active compounds read low 0.976 | S. cerevisiae deletion strains, locus YMR205C, strain PFK2, active compounds read low 0.968 | S. cerevisiae deletion strains, locus YMR223W, strain ubp8, active compounds read low 0.976 | S. cerevisiae deletion strains, locus YMR231W, strain pep5, active compounds read low 0.978 | S. cerevisiae deletion strains, locus YMR307W, strain GAS1, active compounds read low 1.01 | S. cerevisiae deletion strains, locus YNL067W, strain RPL9B, active compounds read low 1.02 | S. cerevisiae deletion strains, locus YNL071W, strain lat1, active compounds read low 0.989 | S. cerevisiae deletion strains, locus YNL209W, strain ssb2, active compounds read low 0.994 | S. cerevisiae deletion strains, locus YNL233W, strain BNI4, active compounds read low 1.03 | S. cerevisiae deletion strains, locus YNL248C, strain rpa49, active compounds read low 1.01 | S. cerevisiae deletion strains, locus YNL250W, strain rad50, active compounds read low 0.992 | S. cerevisiae deletion strains, locus YNL271C, strain bni1, active compounds read low 0.971 | S. cerevisiae deletion strains, locus YNL298W, strain CLA4, active compounds read low 0.986 | S. cerevisiae deletion strains, locus YNL307C, strain MCK1, active compounds read low 0.988 | S. cerevisiae deletion strains, locus YNL322C, strain KRE1 (second series), active compounds read low 0.995 | S. cerevisiae deletion strains, locus YNL322C, strain KRE1, active compounds read low 1.01 | S. cerevisiae deletion strains, locus YNR049C, strain mso1, active compounds read low 0.973 | S. cerevisiae deletion strains, locus YNR052C, strain pop2, active compounds read low 0.995 | S. cerevisiae deletion strains, locus YOL006C, strain TOP1, active compounds read low 1.09 | S. cerevisiae deletion strains, locus YOL012C, strain htz1 0.886 | S. cerevisiae deletion strains, locus YOL147C, strain pex11, active compounds read low 0.988 | S. cerevisiae deletion strains, locus YOR001W, strain rrp6, active compounds read low 1.04 | S. cerevisiae deletion strains, locus YOR061W, strain CKA2, active compounds read low 1.02 | S. cerevisiae deletion strains, locus YOR069W, strain VPS5, active compounds read low 1.01 | S. cerevisiae deletion strains, locus YOR070C, strain gyp1, active compounds read low 0.994 | S. cerevisiae deletion strains, locus YOR080W, strain dia2, active compounds read low 0.988 | S. cerevisiae deletion strains, locus YOR083W, strain WHI5, active compounds read low 1.06 | S. cerevisiae deletion strains, locus YOR106W, strain vam3, active compounds read low 1.01 | S. cerevisiae deletion strains, locus YOR136W, strain idh2, active compounds read low 0.985 | S. cerevisiae deletion strains, locus YOR144C, strain elg1, active compounds read low 0.978 | S. cerevisiae deletion strains, locus YOR184W, strain ser1, active compounds read low 0.982 | S. cerevisiae deletion strains, locus YOR265W, strain rbl2, active compounds read low 1.01 | S. cerevisiae deletion strains, locus YOR270C, strain vph1, active compounds read low 0.968 | S. cerevisiae deletion strains, locus YOR290C, strain snf2, active compounds read low 0.939 | S. cerevisiae deletion strains, locus YOR316C, strain cot1, active compounds read low 0.987 | S. cerevisiae deletion strains, locus YPL051W, strain arl3, active compounds read low 1.02 | S. cerevisiae deletion strains, locus YPL055C, strain LGE1, active compounds read low 1.07 | S. cerevisiae deletion strains, locus YPL078C, strain atp4, active compounds read low 1 | S. cerevisiae deletion strains, locus YPL106C, strain sse1, active compounds read low 0.977 | S. cerevisiae deletion strains, locus YPL240C, strain hsp82, active compounds read low 0.99 | S. cerevisiae deletion strains, locus YPR119W, strain clb2, active compounds read low 0.993 | S. cerevisiae deletion strains, locus YPR141C, strain kar3, active compounds read low 0.989 | S. cerevisiae deletion strains, locus YPR163C, strain tif3, active compounds read low 0.98 | S. cerevisiae deletion strains, locus YPR167C, strain met16, active compounds read low 0.977 | S. cerevisiae deletion strains, strain wtn01, active compounds read low 0.976 | S. cerevisiae strains, strain wild type, active compounds read low 1.01
